From PubChem BioAssay
Most compounds without a hit are left out; they make up all but 1.4% or so of the library.
APOBEC3G inh = inhibitors of human APOBEC3G DNA deaminase | inhibition, % at 20 µM | Q9HC16 | 330,000 compounds, 0.28% hits | recombinant A3G, ssDNA deamination FAM/TAMRA fluorescence;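 active = inhibition of at least 40% at 20 µM, with no more than 30% in the related APOBEC3A deaminase screen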
Target sequence (Q9HC16 whole entry, looked up): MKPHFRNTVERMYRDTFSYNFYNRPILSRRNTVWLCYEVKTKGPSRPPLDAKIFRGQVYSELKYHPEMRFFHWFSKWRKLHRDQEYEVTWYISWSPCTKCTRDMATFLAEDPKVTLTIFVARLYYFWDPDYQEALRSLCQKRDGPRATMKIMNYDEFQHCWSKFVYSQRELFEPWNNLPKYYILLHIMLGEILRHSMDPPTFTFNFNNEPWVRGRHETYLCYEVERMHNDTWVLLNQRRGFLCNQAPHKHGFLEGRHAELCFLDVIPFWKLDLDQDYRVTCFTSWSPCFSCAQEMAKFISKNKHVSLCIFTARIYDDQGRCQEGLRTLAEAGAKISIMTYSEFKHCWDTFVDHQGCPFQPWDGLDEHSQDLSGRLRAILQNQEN
VLA-4 inh = inhibition in a human VLA-4 binding assay; P13612; VLA-4 expressing cells, ligand binding flow cytometry; inhibition, % (about 7 µM as worked out from the volumes in the protocol); 330,000 compounds, 0.2% hits; AID 2557; in the data active = inhibition above about 50%
GRK2 aptamer HTS = blocks RNA aptamer binding to human GRK2 | AID 488847 | P25098 | inhibition of aptamer binding, % at 10 µM | 330,000 compounds, 0.59% hits | bead flow cytometry, FAM-aptamer displacement from GRK2;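 active = inhibition of aptamer binding above 40%, roughly 3 SD of noise, on plates passing a quality check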;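 also: median bead fluorescence of bound FAM aptamer so fluorescent compounds give negative values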
A3A deaminase = human APOBEC3A DNA deaminase inhibition; P31941; recombinant A3A, FAM/TAMRA ssDNA deamination fluorescence; inhibition, % at 20 µM; 330,000 compounds, 0.41% hits; AID 493011;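 active = at least 40% inhibition at 20 µM here, with at most 30% in a related deaminase screen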
Target sequence (P31941 whole entry, looked up): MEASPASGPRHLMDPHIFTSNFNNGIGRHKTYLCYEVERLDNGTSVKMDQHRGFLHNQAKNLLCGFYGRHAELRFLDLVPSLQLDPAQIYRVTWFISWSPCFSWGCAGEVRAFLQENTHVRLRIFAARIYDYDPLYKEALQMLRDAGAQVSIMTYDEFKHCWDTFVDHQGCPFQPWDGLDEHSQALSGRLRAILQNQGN
GRK2 inh confirm = human GRK2 inhibition confirmation, cherry pick 1 | aptamer displacement, % at 10 µM | bead-bound GRK2, FAM-aptamer displacement, flow cytometry | AID 504451 | 2,000 compounds, 4% hits | shares compounds with GRK2 aptamer HTS;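 active = aptamer displacement above 40%, near three times the noise of non-fluorescent compounds, on plates passing quality checks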;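 also: negative values mostly reflect intrinsic compound fluorescence rather than true enhancement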
Aptamer quench 1 = counter-screen for GRK2 aptamer inhibitors: fluorescent aptamer quenchers | fluorescence change (kMESF span), kMESF (test concentration not listed) | shares compounds with GRK2 aptamer HTS | 110 tested, under 10 active | Fluorescent RNA aptamer beads, quenching, flow cytometry; active compounds read high | AID 504521;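 active = compounds whose bead fluorescence drops by more than 37 kMESF across the dose range, marking them as dye quenchers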
FAM quench CP1 = aptamer fluorescence quenching in GRK2 counter-screen. fluorescence response (% of DMSO), % at 10 µM. AID 504580. Carboxyfluorescein RNA aptamer on beads, flow cytometry quenching; active compounds read low. 2,000 tested, under 10 active. shares compounds with GRK2 aptamer HTS;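 active = compounds that quench the bead-bound fluorescent RNA probe, cutting fluorescence to under half of the solvent control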;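 also: counterscreen run without GRK2 so only probe quenching by compound is measured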
GRK2 CP2 = confirmation of human GRK2 inhibitors binding RNA aptamer site; shares compounds with GRK2 aptamer HTS; bead-bound GRK2, FAM-aptamer displacement, flow cytometry; inhibition of aptamer binding, % at 10 µM; 360 tested, under 10 active; AID 504782;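 active = inhibition of aptamer binding above 40%, about triple the noise seen with nonglowing compounds, on plates passing quality control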;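 also: negative values mostly come from compounds that fluoresce themselves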
FAM quench SP = counter-screen for GRK2 binding hits: quenchers of fluorescent RNA aptamer; shares compounds with GRK2 aptamer HTS; carboxyfluorescein RNA aptamer beads, flow cytometry quenching; active compounds read low; fluorescence response vs DMSO, % at 10 µM; 360 tested, under 10 active;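 active = response vs DMSO under 50%, meaning signal dropped by over half, treated as fluorescence quencher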;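 also: labelled aptamer on streptavidin beads without GRK2 as a quench counter-screen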
Numbers stand for hits; - = inactive; . = no result shown.

SMILES | APOBEC3G inh | VLA-4 inh | GRK2 aptamer HTS | A3A deaminase | GRK2 inh confirm | FAM quench CP1 | others
O=C(NCc1ccccc1)c1cccc(COc2ccccc2Cl)c1 | - | - | - | - | - | -
COc1cccc(/C=N/NC(=O)CC2C(=O)NN=C2C)c1O (stereo not drawn) | - | - | 66 | - | - | -
Cc1cc(NC(=O)CSCC(=O)Nc2cc(Cl)ccc2N2CCN(C)CC2)no1 | - | - | - | - | . | .
O=C(NNc1ccccc1C(F)(F)F)c1sccc1Br | - | - | 99.0 | - | - | -
COc1ccc(CC(=O)Nc2ccc(S(=O)(=O)N3CCCC3)cc2)cc1OC | - | - | - | - | . | .
CCC1CCCCN1Cc1nc2c(c(=O)n(C)c(=O)n2C)n1CCCc1ccccc1 (stereo not drawn) | - | - | - | - | - | -
Cc1cccc(Cn2c(=O)oc3ccc(C)cc32)c1 | - | - | 68 | - | - | -
CN(Cc1cccc(F)c1)C(=O)c1cc(S(=O)(=O)N2CCOCC2)ccc1N1CCCC1 | - | - | - | - | . | .
CCOC(=O)N/N=C/c1ccc(N2CCOCC2)s1 | - | - | - | - | . | .
COc1cccc(Cn2c(=S)[nH]c3ccc(N4CCOCC4)cc3c2=O)c1 | - | - | 43.0 | - | - | -
O=C(CNC(=O)c1ccccc1Cl)N/N=C/c1ccc2c(c1)OCO2 | - | - | - | - | . | .
CC(=O)c1cccc(NC(=O)C2CCCC2)c1 | - | - | - | - | . | .
Cc1cc(C)nc(/N=C(\N)Nc2cccc([N+](=O)[O-])c2)n1 | - | - | - | - | . | .
CCCCC(=O)Nc1ccc(C(=O)NNC(=O)c2ccco2)cc1 | - | - | 65.0 | - | - | -
O=C(CSc1cn(CCNC(=O)c2ccccc2)c2ccccc12)NCc1ccco1 | - | - | 72 | - | - | -
COc1ccc(C2C3=C(CCCC3=O)NC3=C2C(=O)c2ccccc23)cc1 (stereo not drawn) | - | - | - | - | . | .
O=[N+]([O-])c1cccc(/C(=N/N=C/c2ccccc2Br)C23CN4CN(CN(C4)C2)C3)c1 | - | - | - | - | . | .
NC(=O)c1ccc(NC(=O)c2cc(S(=O)(=O)N3CCCCC3)ccc2N2CCOCC2)cc1 | - | - | - | - | . | .
CCN(CC)CCCNC(=S)N(Cc1cccnc1)Cc1cc2cc(C)cc(C)c2[nH]c1=O | - | - | - | - | - | -
CC(C)n1cc(CN2CCC(C(=O)Nc3cccc(-c4cscn4)c3)CC2)cn1 | - | - | - | - | . | .
COc1cccc(-n2c(SCC(=O)O)nnc2-c2cccnc2)c1 | - | - | 62.0 | - | - | -
CCN1/C(=C/C=C/c2sc3ccccc3[n+]2CC)Sc2ccccc21 | - | . | 100 | - | 101 | - | Aptamer quench 1=-
O=C(CN1C(=O)NC2(CCCc3ccccc32)C1=O)NCC(F)(F)F (stereo not drawn) | - | - | - | - | . | .
c1ccc2cc(OCCOCCOc3ccc4ccccc4c3)ccc2c1 | - | - | 55 | - | - | -
N#C/C(=C\c1ccc(OC(=O)c2ccc(Br)s2)cc1)c1nc2ccccc2[nH]1 | . | - | - | . | . | .
SMILES | APOBEC3G inh | VLA-4 inh | GRK2 aptamer HTS | A3A deaminase | GRK2 inh confirm | FAM quench CP1 | others
COc1ccc(CN2C(=O)C(CC(C)C)Nc3ncnc(N4CCOCC4)c32)cc1 (stereo not drawn) | - | - | 97.0 | - | - | -
CCS(=O)(=O)c1ccccc1C(=O)NC1CCCc2ccccc21 (stereo not drawn) | - | - | - | - | . | .
COCCCn1c(=NC(C)=O)c(C#N)cc2c(=O)n3cccc(C)c3nc21 | - | - | - | - | . | .
NC(=O)c1cc([N+](=O)[O-])ccc1Nc1ccccc1 | - | - | - | - | . | .
COc1ccccc1-[n+]1c(C)cc(/C=C2\Sc3ccccc3N2C)cc1C | - | - | 68 | - | 62 | - | Aptamer quench 1=-
CCC(C)(C)NC(=O)CN(Cc1cccs1)C(=O)C(=O)Nc1ccc2c(c1)OCCO2 | - | - | 74.0 | - | - | -
COc1ccc(NC(=O)C2=CC(c3ccc(C)cc3)=NS(=O)(=O)N2C)cc1 | - | - | 54 | - | - | -
Cc1ccc(S(=O)(=O)N2CCC(C(=O)N[C@@H](C)C(=O)Nc3ccc(F)cc3)CC2)cc1 | - | - | - | - | . | .
O=C(O)Cc1ccc(NC(=O)c2ccc(NC(=O)c3ccco3)cc2)cc1 | - | - | 48.0 | - | - | -
c1ccc(Cc2nnc3sc(-c4cccs4)nn23)cc1 | - | - | - | - | . | .
Cn1c(CC(=O)Nc2ccccc2F)nnc1SCC(=O)NC1CCCC1 | - | - | - | - | . | .
COc1ccc(CCNC(=O)CN(C)S(=O)(=O)c2ccc(OC)cc2)cc1 | - | - | 60.0 | - | - | -
O=[N+]([O-])c1ccc(CSc2nc3ccccc3[nH]2)cc1 | - | - | - | - | . | .
CCN(CC)C(=O)c1c(NC(=O)c2ccccc2)sc(C)c1C | - | - | - | - | . | .
CC(C)(C)SCCNC(=O)/C=C/c1ccccc1 | - | - | - | - | . | .
Cc1ccc(C(=O)CSc2nc3cc(S(=O)(=O)N4CCOCC4)ccc3o2)cc1 | - | - | - | - | . | .
O=C(CSc1ccc([N+](=O)[O-])cc1)Nc1cccc(S(=O)(=O)N2CCOCC2)c1 | - | - | - | - | . | .
C[C@@]12C(=O)N(c3cccc(Cl)c3)C(=O)N1[C@H](c1ccc(Cl)cc1)[C@@H]1C(=O)N(C3CCCCC3)C(=O)[C@@H]12 | - | - | - | - | . | .
Nc1ccn(CC(=O)NCc2ccccn2)c(=O)n1 | - | - | 77 | - | - | -
O=C(NCCCn1ccnc1)c1ccncc1 | - | - | - | - | . | .
O=C1NC(=O)/C(=C\c2ccc(O)cc2O)S1 | - | - | 76 | - | - | -
COc1ccc(C(=O)OCC(=O)c2ccc(C3CCCCC3)cc2)cc1 | - | - | - | - | . | .
CCN(CC)C(=O)CSc1nnc2sc3ccccc3n12 | - | - | - | - | . | .
CC(C)CNC(=O)c1ccccc1NC(=O)c1ccc(CSc2ccccc2)cc1 | - | - | - | - | . | .
CSc1ccccc1NC(=O)Nc1ccccc1Cl | - | - | - | - | . | .
CN1CCN(c2ccc(NC(=O)c3cccs3)cc2)CC1 | - | - | - | - | . | .
